This is part of a sample that, as a whole, favours compounds with a hit. Of some 79,000 tested, about 15% had one in any assay. Values without a mark were called inactive. The source made the active and inactive calls. Cut-off read from the data, not from the text of the source: active = growth inhibition above about 70%; inactive = the rest.
Assay: NCI Yeast Anticancer Drug Screen. Data for the wt2 strain (AID 169);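 note: 0% = growth of vehicle-treated yeast cultures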
Conditions: S. cerevisiae wt2 strain growth inhibition, active compounds read high
Method: Growth inhibition of yeast strains with defined genetic alterations is measured as a screen for potential anti-cancer activity. Selected strains with alterations in DNA damage repair or cell cycle control were exposed to compounds and growth inhibition was measured relative to vehicle treated controls. The strain used in this assay is wt2

| SMILES | growth inhibition (at 1.2 µM) [%] | growth inhibition (at 3.7 µM) [%] | growth inhibition (at 11.0 µM) | growth inhibition (at 33.0 µM) | growth inhibition (at 100.0 µM) |
| --- | --- | --- | --- | --- | --- |
| c1ccc(N/N=C2\CC(c3ccccc3)Oc3ccccc32)cc1 (stereo not given) | 0 | -4 | 5% | 21% | 29% |
| Oc1ccc(Br)cc1C=Nc1cccc(C(F)(F)F)c1 | -1 | -1 | 0% | 10% | 65% |
| COc1ccc(C(=O)OCCc2ccccc2)cc1 | -6 | -9 | -3% | -12% | -8% |
| [Cl][Pt+2][Cl].[NH-]CC1(C[NH-])CCCCC1 | -23 | 28 | 90% (active) | 99% (active) | 99% (active) |
| O=C1c2ccccc2C2CCC1c1ccccc12 (stereo not given) | -1 | -11 | 4% | 0% | 97% (active) |
| O=CC(=C(I)I)c1ccccc1 | 4 | 5 | 38% | 99% (active) | 99% (active) |
| O=C1c2ccccc2-c2ccc(NC(=O)C3CCCCC3C(=O)O)cc21 (stereo not given) | 0 | -1 | 1% | 24% | 80% (active) |
| Cc1ccc(P(c2ccc(C)cc2)c2ccc(C)cc2)cc1 | -17 | -15 | -15% | 5% | 13% |

From PubChem BioAssay (NCI)
